The text below walks through data of PubChem BioAssay (EPA / NIEHS).

Structures are written as SMILES. The source made the active and inactive calls. Rule for the calls: active = hit-call score of the fitted dose curve at least 0.9, where 1 is the maximum; inactive = score below 0.9.

Read-out in experiment [1]: Tumor necrosis factor receptor superfamily member 6 (Homo sapiens) (UniProt P25445)
The experiment in a line: LTEA_HepaRG_FAS: Life Technologies and Expression Analysis (LTEA) Assay for Fas cell surface death receptor (FAS) using HepaRG (AID 2283447). To be noted: mRNA level, 48 h; actives raise or lower the signal. Summed up: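 Differentiated human HepaRG cells, pre-cultured 48 h, were exposed in duplicate for 48 h to 8-point half-log concentrations (top 100 uM, 0.5% DMSO) in serum-free induction medium; FAS mRNA measured by qRT-PCR, normalized to ACTB/GAPDH/POLR2A, bidirectional fit versus DMSO.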

Read-out in experiment [2]: Fatty acid synthase (Homo sapiens) (UniProt P49327)
The experiment in a line: LTEA_HepaRG_FASN: Life Technologies and Expression Analysis (LTEA) Assay for Fatty Acid Synthase (FASN) using HepaRG (AID 2283448). To be noted: mRNA level, 48 h; actives raise or lower the signal. Summed up:
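Differentiated HepaRG cells in serum-free induction medium exposed 48 h in duplicate to eight half-log concentrations, top 100 uM, 0.5% DMSO. FASN mRNA by qRT-PCR normalised to ACTB, GAPDH, POLR2A; bidirectional fit versus DMSO.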

A short description of experiment [3]: CEETOX_H295R_OHPROG: CeeTox H295R High-throughput Steroidogenesis Assay for OH-Progesterone (OHPROG) (AID 2283435).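 For AC50: human adrenal H295R cells primed 48 h with 10 µM forskolin.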 Particulars: actives raise or lower the signal. Summed up:
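H295R adrenal cells prestimulated 48 h with 10 uM forskolin, then exposed 48 h to chemical (0.1% DMSO final). 17alpha-hydroxyprogesterone in medium quantified by HPLC-MS/MS; bidirectional fit versus DMSO, with MTT viability measured in the same wells.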

Experiment [4] can be described thus: CEETOX_H295R_CORTIC: CeeTox H295R High-throughput Steroidogenesis Assay for Corticosterone (CORTIC) (AID 2283437).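 Note: corticosterone secreted into medium quantified by mass spectrometry.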 Particulars: actives raise or lower the signal. Summed up: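 H295R cells were prestimulated 48 h with 10 uM forskolin, then exposed 48 h to test chemical in 0.1% DMSO. Medium corticosterone was MTBE-extracted and quantified by HPLC-MS/MS; bidirectional fit versus DMSO baseline.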

A short description of experiment [5]: CEETOX_H295R_DOC: CeeTox H295R High-throughput Steroidogenesis Assay for DOC (AID 2283439). To be noted: actives raise or lower the signal. In short, it runs like this: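 H295R cells prestimulated 48 h with 10 uM forskolin, then exposed 48 h to test chemical (0.1% DMSO final). Medium 11-deoxycorticosterone measured by HPLC-MS/MS after MTBE extraction; bidirectional fit vs DMSO, viability checked by MTT in same wells.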

Experiment [6] is described as follows: CEETOX_H295R_PROG: CeeTox H295R High-throughput Steroidogenesis Assay for Progesterone (PROG) (AID 2283442).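 For AC50: human H295R adrenal cells primed with 10 µM forskolin before dosing.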 Particulars: actives raise or lower the signal. Summed up: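 Progesterone read-out: HPLC-MS/MS on MTBE extracts of conditioned medium after 48 h chemical exposure of forskolin-primed (10 uM, 48 h) H295R cells. Gain or loss of signal was fitted relative to DMSO baseline.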

Experiment [7] is described as follows: CEETOX_H295R_CORTISOL: CeeTox H295R High-throughput Steroidogenesis Assay for Cortisol (AID 2283438).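 Note: cortisol secreted into medium quantified by LC-MS/MS.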 Particulars: actives raise or lower the signal. In short, it runs like this: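 Forskolin-primed H295R cells (10 uM, 48 h) treated 48 h with test chemical in 0.1% DMSO. Cortisol in medium quantified by MTBE extraction and HPLC-MS/MS; bidirectional fit vs DMSO, MTT viability in same wells.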

Experiment [8] in a line: CEETOX_H295R_ESTRADIOL: CeeTox H295R High-throughput Steroidogenesis Assay for Estradiol (AID 2283440).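 Note: estradiol secreted into medium quantified by LC-MS/MS after dansyl derivatisation.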 To be noted: actives raise or lower the signal. In short, it runs like this:
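H295R, 48 h forskolin (10 uM) prestim → 48 h compound, 0.1% DMSO final. Estradiol in medium: MTBE extraction, dansyl chloride derivatization, LC-MS/MS. Fit bidirectional vs DMSO baseline; MTT viability in same wells.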

Experiment [9] is described as follows: CEETOX_H295R_ESTRONE: CeeTox H295R High-throughput Steroidogenesis Assay for Estrone (AID 2283441).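 Note: estrone secreted into medium measured by LC-MS/MS after dansyl derivatization.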 Particulars: actives raise or lower the signal. Summed up: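 H295R cells prestimulated 48 h with 10 uM forskolin, then exposed 48 h to chemicals in 0.1% DMSO final; estrone in medium extracted with MTBE, dansyl-derivatized, quantified by HPLC-MS/MS; bidirectional fitting versus DMSO, viability by MTT.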

A short description of experiment [10]: CEETOX_H295R_ANDR: CeeTox H295R High-throughput Steroidogenesis Assay for Androstenedione (ANDR) (AID 2283436). Particulars: actives raise or lower the signal. In short, it runs like this: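 H295R human adrenal cells (passages ≤10) were exposed to test chemicals for 48 h; androstenedione in medium was MTBE-extracted and quantified by HPLC-MS/MS against a 7-point standard curve. Bidirectional fitting used DMSO as baseline.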

In general, AC50 refers to the concentration at which the activity in the assay is half-maximal.

Fatty acid synthase (Homo sapiens), sequence (P49327 whole entry, looked up): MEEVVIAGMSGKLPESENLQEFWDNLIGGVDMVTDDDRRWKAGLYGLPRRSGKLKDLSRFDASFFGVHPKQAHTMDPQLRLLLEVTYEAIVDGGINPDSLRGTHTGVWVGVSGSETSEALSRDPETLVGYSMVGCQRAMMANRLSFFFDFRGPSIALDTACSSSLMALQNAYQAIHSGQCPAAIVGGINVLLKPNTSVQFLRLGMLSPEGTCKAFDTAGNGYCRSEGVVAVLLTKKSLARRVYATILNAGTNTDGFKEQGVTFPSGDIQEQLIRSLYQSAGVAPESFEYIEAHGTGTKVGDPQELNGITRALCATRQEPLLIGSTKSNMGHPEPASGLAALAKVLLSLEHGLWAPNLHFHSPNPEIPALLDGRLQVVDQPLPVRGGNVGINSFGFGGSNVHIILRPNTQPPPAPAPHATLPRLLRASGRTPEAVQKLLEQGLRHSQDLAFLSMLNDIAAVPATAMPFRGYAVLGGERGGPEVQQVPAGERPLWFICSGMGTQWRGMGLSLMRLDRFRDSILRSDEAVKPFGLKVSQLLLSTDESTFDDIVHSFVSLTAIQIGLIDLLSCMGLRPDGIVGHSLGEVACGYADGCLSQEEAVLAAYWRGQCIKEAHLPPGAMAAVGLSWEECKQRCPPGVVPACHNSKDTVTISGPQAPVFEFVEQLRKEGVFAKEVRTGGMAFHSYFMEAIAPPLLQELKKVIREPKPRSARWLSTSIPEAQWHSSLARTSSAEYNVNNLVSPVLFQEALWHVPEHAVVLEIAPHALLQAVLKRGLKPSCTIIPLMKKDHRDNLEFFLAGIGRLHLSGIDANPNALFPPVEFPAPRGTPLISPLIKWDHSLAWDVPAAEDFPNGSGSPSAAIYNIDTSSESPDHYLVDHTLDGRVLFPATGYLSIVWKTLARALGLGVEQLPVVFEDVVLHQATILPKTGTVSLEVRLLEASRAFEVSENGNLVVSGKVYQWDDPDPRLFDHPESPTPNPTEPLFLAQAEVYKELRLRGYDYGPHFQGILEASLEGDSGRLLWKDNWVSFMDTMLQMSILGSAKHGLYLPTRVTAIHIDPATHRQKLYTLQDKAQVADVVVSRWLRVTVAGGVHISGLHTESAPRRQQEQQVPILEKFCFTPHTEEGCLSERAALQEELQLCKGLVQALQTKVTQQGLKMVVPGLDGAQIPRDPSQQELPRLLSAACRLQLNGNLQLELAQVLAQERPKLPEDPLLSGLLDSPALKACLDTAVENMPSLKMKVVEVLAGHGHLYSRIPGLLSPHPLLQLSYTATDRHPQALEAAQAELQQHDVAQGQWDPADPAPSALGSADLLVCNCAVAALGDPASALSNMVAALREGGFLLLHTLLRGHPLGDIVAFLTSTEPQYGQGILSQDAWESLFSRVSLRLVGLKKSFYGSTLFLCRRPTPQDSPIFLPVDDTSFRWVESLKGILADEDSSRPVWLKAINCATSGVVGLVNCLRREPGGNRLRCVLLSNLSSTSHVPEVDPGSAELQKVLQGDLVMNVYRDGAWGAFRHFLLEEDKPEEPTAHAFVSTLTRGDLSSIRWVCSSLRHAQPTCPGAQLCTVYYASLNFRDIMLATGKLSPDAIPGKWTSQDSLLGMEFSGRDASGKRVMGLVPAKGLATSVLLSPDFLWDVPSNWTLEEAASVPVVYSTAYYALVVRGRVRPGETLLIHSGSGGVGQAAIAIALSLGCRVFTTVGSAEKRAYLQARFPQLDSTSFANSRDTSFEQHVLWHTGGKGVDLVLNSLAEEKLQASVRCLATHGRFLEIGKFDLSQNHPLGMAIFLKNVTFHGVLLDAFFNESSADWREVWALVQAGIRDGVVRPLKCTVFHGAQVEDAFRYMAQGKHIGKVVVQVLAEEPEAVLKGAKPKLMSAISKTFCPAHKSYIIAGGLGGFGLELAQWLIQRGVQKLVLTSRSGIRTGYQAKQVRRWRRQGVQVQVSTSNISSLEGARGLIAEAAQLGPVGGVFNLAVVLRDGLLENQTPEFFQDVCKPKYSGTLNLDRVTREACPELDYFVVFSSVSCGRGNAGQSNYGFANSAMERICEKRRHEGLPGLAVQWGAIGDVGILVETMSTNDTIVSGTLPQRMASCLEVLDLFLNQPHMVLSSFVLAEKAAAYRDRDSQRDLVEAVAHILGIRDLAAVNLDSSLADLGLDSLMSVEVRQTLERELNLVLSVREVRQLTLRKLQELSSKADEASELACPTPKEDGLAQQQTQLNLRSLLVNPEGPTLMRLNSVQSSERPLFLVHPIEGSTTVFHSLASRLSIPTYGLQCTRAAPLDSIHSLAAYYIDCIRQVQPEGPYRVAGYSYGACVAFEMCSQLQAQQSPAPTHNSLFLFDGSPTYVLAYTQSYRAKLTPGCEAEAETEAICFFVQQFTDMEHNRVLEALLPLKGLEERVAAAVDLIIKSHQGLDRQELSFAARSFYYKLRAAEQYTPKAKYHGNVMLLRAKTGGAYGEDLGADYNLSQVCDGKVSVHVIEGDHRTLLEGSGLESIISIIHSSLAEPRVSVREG

As to `COCC(C)O` (stereo not given), the result in experiment [1] and in [2] was inactive.

On to `NC(=O)N(O)[C@@H]1C=C[C@H](Oc2cccc(Oc3ccc(F)cc3)c2)C1`, for which the result in experiment [3], in experiment [4], in experiment [5] and in experiment [6] was inactive. Moreover, the AC50 in experiment [1] was 67.2 µM (active); in experiment [2], 85 µM (active).

In the case of `C[C@@H]1C[C@H]2[C@@H]3CCC4=CC(=O)C=C[C@]4(C)[C@@]3(F)[C@@H](O)C[C@]2(C)[C@@]1(O)C(=O)COP(=O)(O)O`, the compound was called inactive in [3], in experiment [4], in experiment [7], in [5], in experiment [8] and in experiment [9]. Moreover, the call in [6], in experiment [1] and in experiment [2] was inactive.

With `CCc1ccc(CCOc2ccc(CC3SC(=O)NC3=O)cc2)nc1` (stereo not given), the result in [3], in [4], in experiment [1] and in [2] was inactive. Besides, the AC50 in experiment [5] was 19.5 µM (active); in experiment [6], 32.2 µM (active).

For the compound `O=[N+]([O-])c1ccc(O)cc1`, in [3], the AC50 was 27.3 µM (active). In addition, the result in experiment [6], in [1] and in [2] was inactive.

On to `O=C(OCCOCCOC(=O)c1ccccc1)c1ccccc1`, for which the outcome in experiment [1] and in [2] was inactive.

Consider `COCC(C)OCC(C)O` (stereo not given), for which the result in [1] and in [2] was inactive.

In the case of `COC(=O)CCCCC(=O)OC`, the result in experiment [3], in experiment [4], in [7], in experiment [5], in experiment [6] and in experiment [1] was inactive. The compound was called inactive in [2].

For `CCC(=C(c1ccc(O)cc1)c1ccc(OCCN(C)C)cc1)c1ccccc1`, the call in experiment [3], in [10], in [4], in experiment [7], in experiment [5] and in [6] was inactive. For the same compound, the compound was classed as inactive in experiment [1] and in [2].

Regarding `CCN(CC)CCNc1ccc(CNC=O)c2sc3ccc(OC)cc3c(=O)c12`, the result in experiment [1] was inactive.

As for `C=C(C)C(=O)OCCC(F)(F)C(F)(F)C(F)(F)C(F)(F)C(F)(F)C(F)(F)F`, the outcome in experiment [1] and in [2] was inactive.

For `CN1CCC[C@H]1c1cccnc1`, the outcome in [3], in [8], in [9], in experiment [6], in experiment [1] and in experiment [2] was inactive.
